The supplement of paper PMC12636033
± gives the standard deviation of the averaged measurements. The full ranking holds about 33,000 sequences; the median of “E-score (rank enrichment, -0.5 to 0.5)” is about -0.0043, and the highest 2% start at about 0.24. The entries come from a sample that favours the highest values as a whole.

system: 2Sp-muMax20 (muMax20 with two 2,6-bis(methyl)pyridine Cys staples); assay: PBM 8-mer E-score (E-score (rank enrichment, -0.5 to 0.5)); higher = stronger preferential binding
Method: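 Protein binding microarray (universal PBM chip covering all 10-mers in fixed probe flanks) with chemically synthesized human Max(13-93) bHLH-LZ analogs (not full-length Max) bearing noncanonical residues (hArg, Tha, Aib, Nle at 65) and aromatic Cys staples. Read-out per 8-mer (and its reverse complement): E-score (rank-based enrichment, -0.5 to 0.5) and Z-score of median probe intensity.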

Row | Sequence | PBM 8-mer E-score
1 | CACATATG | 0.112 ± 0.013
2 | CGGCGGGA | -0.183 ± 0.048
3 | ATGTCATA | 0.189 ± 0.012
4 | CTTCCGAA | -0.23 ± 0.024
5 | GTAATATA | 0.255 ± 0.07
6 | TGTATAAA | 0.254 ± 0.018
7 | ACTGGCTC | -0.126 ± 0.031
8 | GACTACTA | 0.12 ± 0.12
9 | CTACACTA | 0.111 ± 0.081
10 | AAAAAACT | 0.0474 ± 0.0053
11 | AATATACT | 0.0855 ± 0.0041
12 | CCGTGCTC | -0.119 ± 0.14
13 | CGTAATTA | 0.133 ± 0.0041
14 | GTAGGGGA | 0.29 ± 0.033
15 | GACCCACC | 0.106 ± 0.043
16 | AATCACGT | 0.254 ± 0.024
17 | GCACAACA | 0.245 ± 0.044
18 | ACCCCTCA | 0.158 ± 0.055
19 | ACGCTTTC | -0.00481 ± 0.013
20 | TCAGGTCA | -0.126 ± 0.038
21 | ATAAAGCG | 0.0648 ± 0.005
22 | CGGCATGC | 0.154 ± 0.053
23 | GGCCTCGA | -0.238 ± 0.045
24 | CAATAATC | 0.0969 ± 0.081
25 | AGGGACCT | -0.13 ± 0.0014

Row | Sequence | PBM 8-mer E-score
26 | AAGCTTAA | -0.0812 ± 0.033
27 | CAAAGGGG | 0.00961 ± 0.03
28 | TGAATCAA | 0.1418 ± 0.00071
29 | CACTATAA | -0.0291 ± 0.0069
30 | ATAATTTA | 0.284 ± 0.12
31 | GGGGCAAA | 0.0419 ± 0.059
32 | ATCACTTC | 0.0342 ± 0.00049
33 | AATTCTAA | 0.133 ± 0.092
34 | CACTTGAA | 0.112 ± 0.02
35 | ATACTAGC | 0.117 ± 0.075
36 | GTTATATA | 0.264 ± 0.022
37 | ATAACATG | 0.229 ± 0.027
38 | CCATTATC | 0.157 ± 0.04
39 | AAACAGAA | 0.168 ± 0.015
40 | ATGCTTGG | 0.102 ± 0.0062
41 | TGTATACA | 0.315 ± 0.067
42 | TAAGATAA | 0.0454 ± 0.027
43 | AACTACTA | 0.144 ± 0.025
44 | ATGCATCA | 0.347 ± 0.046
45 | AAATATAT | 0.3135 ± 0.00093
46 | GTAATTGA | 0.0816 ± 0.034
47 | CTCAAAGA | -0.106 ± 0.0065
48 | TATCAGGA | 0.0871 ± 0.048
49 | CATGTAAA | 0.12 ± 0.055
50 | AACCATTG | -0.145 ± 0.014

Row | Sequence | PBM 8-mer E-score
51 | GTGTCATA | 0.248 ± 0.042
52 | GCAGCGAA | -0.157 ± 0.066
53 | CTATATGC | 0.159 ± 0.037
54 | AGTAGAAA | 0.142 ± 0.006
55 | CCCACCCC | 0.332 ± 0.046
56 | CCCCCGCC | -0.0595 ± 0.056
57 | TACTTCAA | 0.243 ± 0.013
58 | AACGCGTC | -0.0413 ± 0.045
59 | GATATATA | 0.204 ± 0.027
60 | AGACTTAG | -0.023 ± 0.017
61 | ACCATGCT | 0.211 ± 0.0076
62 | GATATAAA | 0.191 ± 0.046
63 | GGTGAAAA | -0.00809 ± 0.034
64 | CGCACGCC | -0.0203 ± 0.1
65 | AACAGATC | 0.243 ± 0.058
66 | ACAATTAT | 0.139 ± 0.091
67 | CCTGCGAC | -0.0368 ± 0.021
68 | CAAGGACC | -0.223 ± 0.048
69 | CATGCTTA | 0.223 ± 0.018
70 | ATACTGTC | 0.183 ± 0.041
71 | ACTTGGCG | -0.143 ± 0.14
72 | CTAAAGCA | 0.0725 ± 0.028
73 | AAACGGCC | 0.2844 ± 0.0015
74 | AAAGCTAT | 0.0921 ± 0.032
75 | ACATTATA | 0.282 ± 0.0059

Row | Sequence | PBM 8-mer E-score
76 | AATAATCA | 0.0327 ± 0.025
77 | ATGCGATC | 0.00891 ± 0.016
78 | ACATATAT | 0.309 ± 0.061
79 | ACCACGGT | -0.234 ± 0.057
80 | GGAGCAAA | 0.0658 ± 0.024
81 | AATATGGA | 0.104 ± 0.011
82 | ATAAATAC | 0.264 ± 0.019
83 | CATAATAC | 0.249 ± 0.028
84 | CAACCAAC | -0.132 ± 0.022
85 | ACGACGCT | -0.0201 ± 0.033
86 | GGATTACC | 0.0419 ± 0.024
87 | CAGCATGG | 0.258 ± 0.074
88 | TGCCCCAA | 0.274 ± 0.016
89 | CAGGATCC | 0.0142 ± 0.1
90 | CCCCACAG | -0.0544 ± 0.039
91 | ATGCAGTA | 0.0482 ± 0.088
92 | AAAGTACC | 0.17 ± 0.02
93 | CTGTCTAC | -0.085 ± 0.0076
94 | AGGTATCA | 0.238 ± 0.043
95 | ACATAGTA | 0.118 ± 0.076
96 | AGAACGGC | 0.0294 ± 0.038
97 | ACGTGTCG | 0.18 ± 0.033
98 | CCCTTCAC | 0.0356 ± 0.018
99 | ACAATTGG | 0.0427 ± 0.02
100 | CGTGTGTA | 0.239 ± 0.011

Row | Sequence | PBM 8-mer E-score
101 | CAAGCTGA | 0.0436 ± 0.058
102 | CCGTGGGC | -0.2115 ± 0.0018
103 | CATAAATA | 0.33 ± 0.059
104 | CCCCCGAA | -0.24 ± 0.13
105 | CATTCAAG | -0.108 ± 0.079
106 | CATAACTA | 0.0886 ± 0.054
107 | TAATGACA | 0.25862 ± 7.8e-05
108 | CCATGTAC | -0.0575 ± 0.098
109 | CTATAAAC | 0.0618 ± 0.024
110 | TCGTGAAA | -0.115 ± 0.084
111 | CTTAATGC | 0.25 ± 0.014
112 | GTCTAGTA | 0.246 ± 0.021
113 | AAGCTGAC | -0.0135 ± 0.013
114 | CCTACTAG | 0.107 ± 0.023
115 | AAAAATCG | -0.00934 ± 0.012
116 | GGTGATTA | 0.0438 ± 0.06
117 | ACGTGATA | 0.222 ± 0.02
118 | AAGCTTAT | 0.25 ± 0.032
119 | GCCCTCCA | -0.00293 ± 0.051
120 | AAAATGGG | -0.206 ± 0.0038
121 | ATAATATA | 0.194 ± 0.04
122 | CATGCGTA | 0.291 ± 0.02
123 | TCGATTCA | 0.0577 ± 0.023
124 | AACGCTCG | 0.0415 ± 0.059
125 | GAGTAAGC | -0.0367 ± 0.065

Row | Sequence | PBM 8-mer E-score
126 | AATATATA | 0.186 ± 0.0061
127 | CCCACTGA | 0.0382 ± 0.01
128 | GCCACGGC | -0.219 ± 0.036
129 | ATTACAGC | -0.033 ± 0.008
130 | CTGGGATA | -0.0899 ± 0.077
131 | CCCCCACC | -0.321 ± 0.032
132 | CATTAATA | 0.201 ± 0.014
133 | CTACGTAA | 0.0719 ± 0.058
134 | AGGGTATA | 0.24 ± 0.0057
135 | AACAATTA | 0.246 ± 0.078
136 | GGAATTTA | -0.0803 ± 0.093
137 | GCGACCCA | -0.125 ± 0.0022
138 | GACACTCA | -0.155 ± 0.12
139 | CTACCCAA | 0.0921 ± 0.061
140 | AACATTAC | 0.169 ± 0.003
141 | AAATGATT | -0.0058 ± 0.064
142 | AAGCGTGG | 0.0965 ± 0.049
143 | AAAAAGCA | 0.206 ± 0.014
144 | GATTCAAA | 0.0206 ± 0.051
145 | AATGTATC | 0.151 ± 0.022
146 | GAGTCTAC | -0.125 ± 0.044
147 | AATCACAG | -0.0564 ± 0.011
148 | ATGTTAAC | 0.322 ± 0.023
149 | CATGGCAG | 0.0778 ± 0.016
150 | ATAGTATC | 0.0888 ± 0.11

Row | Sequence | PBM 8-mer E-score
151 | GGCCCATA | -0.0969 ± 0.099
152 | ATCACGCC | 0.192 ± 0.043
153 | CTGGATCA | -0.158 ± 0.033
154 | ATATGACA | 0.25 ± 0.012
155 | GCGCTCCC | -0.0536 ± 0.052
156 | ATTGGGGG | -0.0095 ± 0.0052
157 | AAAAGAAA | 0.0569 ± 0.052
158 | GGCGTCAC | 0.0505 ± 0.091
159 | ACACGCGG | 0.181 ± 0.012
160 | ACTATCTC | -0.108 ± 0.18
161 | AGTATAAG | 0.273 ± 0.061
162 | GGTAGCAA | 0.163 ± 0.004
163 | GTATAAAC | 0.0938 ± 0.044
164 | ACAAGCTC | -0.194 ± 0.011
165 | GCTGAGAA | -0.111 ± 0.028
166 | GACTAGCA | 0.102 ± 0.099
167 | CGGGATCA | -0.0799 ± 0.0016
168 | CTAACCAA | -0.0414 ± 0.074
169 | TACGTGCA | 0.105 ± 0.013
170 | GCATCATA | 0.169 ± 0.0065
171 | CACGTGAC | 0.406 ± 0.011
172 | GCGTGTTA | 0.103 ± 0.02
173 | CCATCCCG | -0.00777 ± 0.0093
